{
  "source": "PubChem BioAssay (Tox21)",
  "note": "Records with an inconclusive call do not appear. Entries that show only a call come without a potency. Active and inactive are the calls of the source. Unless noted, the call rests on the fitted dose curve.",
  "data": [
    {"biological_target": "Peroxisome proliferator-activated receptor delta (Homo sapiens) (UniProt Q03181)", "sequence (Q03181 whole entry, looked up)": "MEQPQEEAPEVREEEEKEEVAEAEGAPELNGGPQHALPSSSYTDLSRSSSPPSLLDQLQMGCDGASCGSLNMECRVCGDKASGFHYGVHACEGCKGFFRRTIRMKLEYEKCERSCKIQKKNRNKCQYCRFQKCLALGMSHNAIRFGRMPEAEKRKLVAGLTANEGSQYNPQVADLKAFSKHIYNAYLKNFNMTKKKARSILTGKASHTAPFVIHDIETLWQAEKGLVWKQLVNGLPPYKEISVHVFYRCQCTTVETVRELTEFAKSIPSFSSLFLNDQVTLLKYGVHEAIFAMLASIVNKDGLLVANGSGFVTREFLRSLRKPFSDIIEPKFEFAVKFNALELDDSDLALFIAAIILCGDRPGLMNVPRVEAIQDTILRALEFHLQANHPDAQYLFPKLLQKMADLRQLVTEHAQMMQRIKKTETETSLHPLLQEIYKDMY", "test": "qHTS assay to identify small molecule agonists of the peroxisome proliferator-activated receptor delta (PPARd) signaling pathway (AID 743212);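 further: HEK293H cells with PPARd UAS beta-lactamase reporter GeneBLAzer system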", "settings": "HEK293H PPARd-UAS-bla, beta-lactamase FRET ratio, 17 h; series mostly up to 62.6 µM", "procedure,_shortened": "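Steps: seed PPARd-bla HEK293H cells; incubate 5 h, 37 C, 5% CO2; add compounds in DMSO; incubate, 37 C; add LiveBLAzer B/G FRET substrate; hold 2 h at room temperature; measure fluorescence.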", "values": [
      {"smiles": "CC(C)OC(=O)CCCCC(=O)OC(C)C", "outcome": "inactive"},
      {"smiles": "CC(=O)Nc1ccc(S(=O)(=O)Nc2ccc([N+](=O)[O-])cc2)cc1", "outcome": "inactive"},
      {"smiles": "Cc1ccc(S(=O)(=O)O)c(C)c1", "outcome": "inactive"},
      {"smiles": "CCCCNc1ccc(C(=O)OCCN(C)C)cc1", "outcome": "inactive"},
      {"smiles": "COc1ccc2c(c1)C(=O)N(CCc1ccc(S(=O)(=O)NC(=O)NC3CCCCC3)cc1)C(=O)C2(C)C", "outcome": "inactive"},
      {"smiles": "CCN(C)C(=O)Oc1cccc([C@H](C)N(C)C)c1", "outcome": "inactive"},
      {"smiles": "CC(C)CCCCOC(=O)c1ccccc1C(=O)OCCCCC(C)C", "outcome": "inactive"},
      {"smiles": "C=C(C)C(=O)OCC(C)(C)COC(=O)C(=C)C", "outcome": "inactive"},
      {"smiles": "CC(=O)Nc1cccc(C)c1", "outcome": "inactive"},
      {"smiles": "CC(C)(C)c1nnc(NS(=O)(=O)c2ccc(N)cc2)s1", "outcome": "inactive"},
      {"smiles": "OCCN(CCO)c1cccc(Cl)c1", "outcome": "inactive"},
      {"smiles": "COc1cc2c(cc1OC)[C@@H]1CC(=O)[C@@H](CC(C)C)CN1CC2", "outcome": "inactive"},
      {"smiles": "O=C(c1ccc(O)cc1)c1ccc(O)c(O)c1O", "outcome": "inactive"},
      {"smiles": "CCCCNC1CC(C)(C)NC(C)(C)C1", "outcome": "inactive"},
      {"smiles": "CCO[Si](CCCS)(OCC)OCC", "outcome": "inactive"},
      {"smiles": "CC(CC=O)CCCC(C)(C)O", "note": "(stereo unspecified)", "outcome": "inactive"},
      {"smiles": "CCCCCCOC(=O)CC", "outcome": "inactive"},
      {"smiles": "O=C(O)CCSSCCC(=O)O", "outcome": "inactive"},
      {"smiles": "O=C1CCCC(=O)O1", "outcome": "inactive"},
      {"smiles": "CCCCCOC(=O)CCC", "outcome": "inactive"},
      {"smiles": "CCCC/C=C\\CCCCCCCCCC=O", "outcome": "inactive"},
      {"smiles": "CCOC(=O)c1ccc(OC(=O)CCCCCN=C(N)N)cc1", "outcome": "inactive"},
      {"smiles": "C=C(C)C(=O)OCc1ccccc1", "outcome": "inactive"},
      {"smiles": "COP(=O)(OC)OC(c1ccc(Cl)cc1)P(=O)(OC)OC", "note": "(stereo unspecified)", "outcome": "inactive"},
      {"smiles": "NS(=O)(=O)c1ccc(NC(=O)CCC(=O)O)cc1", "outcome": "inactive"},
      {"smiles": "CCCCN", "outcome": "inactive"},
      {"smiles": "CCCCCCOc1ccccc1C(N)=O", "outcome": "inactive"},
      {"smiles": "C=C(C)C(=O)OCCN(CC)CC", "outcome": "inactive"},
      {"smiles": "CCCOC(OCCC)OCCC", "outcome": "inactive"},
      {"smiles": "CCOCCOCCOCC", "outcome": "inactive"},
      {"smiles": "CCc1ccc(C=O)cc1", "outcome": "inactive"},
      {"smiles": "C[Si](C)=O", "activation": "0.307% [at 5.95 µM] (inactive)"},
      {"smiles": "COCCOC(=O)C1=C(C)NC(C)=C(C(=O)OC(C)C)C1c1cccc([N+](=O)[O-])c1", "note": "(stereo unspecified)", "outcome": "inactive"},
      {"smiles": "O=C(O)Cc1ccc(Cl)cc1Cl", "outcome": "inactive"},
      {"smiles": "CC(CN)CC(C)(C)CCN", "note": "(stereo unspecified)", "outcome": "inactive"},
      {"smiles": "NNc1nnc(NN)c2ccccc12", "outcome": "inactive"},
      {"smiles": "COC(=O)[C@@H]1[C@H]2C[C@H]3c4[nH]c5ccccc5c4CCN3C[C@@H]2CC[C@@H]1O", "outcome": "inactive"},
      {"smiles": "Cc1ccccc1N=O", "outcome": "inactive"}
    ]},
    {"system": "not listed separately", "test": "qHTS assay to identify small molecule antagonists of the peroxisome proliferator-activated receptor delta (PPARd) signaling pathway - cell viability counter screen (AID 743213; active means well fitted cell-killing curve with a large enough effect in the repeat runs; further: nearly all actives have a fitted effect of over 50% in size)", "settings": "PPARd-bla HEK293H viability, CellTiter-Glo luminescence, 17 h; series mostly up to 62 µM", "procedure,_shortened": "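Cytotoxicity counter screen: CellTiter-Glo luminescence read 30 min after addition, in the same wells as the reporter assay. There, PPARd UAS-bla HEK293H cells (3000/well) were treated 17 h at 37 C with compound and 300 nM L165041.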", "values": [
      {"smiles": "CCCCNc1ccc(C(=O)OCCN(C)C)cc1", "outcome": "inactive"},
      {"smiles": "CC(=O)Nc1cccc(C)c1", "outcome": "inactive"},
      {"smiles": "OCCN(CCO)c1cccc(Cl)c1", "outcome": "inactive"},
      {"smiles": "CCO[Si](CCCS)(OCC)OCC", "outcome": "inactive"},
      {"smiles": "CCCCCCOC(=O)CC", "outcome": "inactive"},
      {"smiles": "CCCC/C=C\\CCCCCCCCCC=O", "outcome": "inactive"},
      {"smiles": "C=C(C)C(=O)OCc1ccccc1", "outcome": "inactive"},
      {"smiles": "NS(=O)(=O)c1ccc(NC(=O)CCC(=O)O)cc1", "outcome": "inactive"},
      {"smiles": "CCCCN", "outcome": "inactive"},
      {"smiles": "CCOCCOCCOCC", "outcome": "inactive"},
      {"smiles": "COC(=O)[C@@H]1[C@H]2C[C@H]3c4[nH]c5ccccc5c4CCN3C[C@@H]2CC[C@@H]1O", "outcome": "inactive"},
      {"smiles": "Cc1ccccc1N=O", "outcome": "inactive"}
    ]},
    {"biological_target": "Peroxisome proliferator-activated receptor delta (Homo sapiens) (UniProt Q03181)", "test": "qHTS assay to identify small molecule antagonists of the peroxisome proliferator-activated receptor delta (PPARd) signaling pathway (AID 743215; active means well fitted inhibition curve with a large enough effect in the signal ratio in the repeat runs, not every such curve was filed as active; the % refers to the signal ratio;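 further: cells stimulated with agonist L165041 at 300 nM final during compound exposure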)", "settings": "HEK293H PPARd-UAS-bla, beta-lactamase FRET ratio, antagonist, 17 h; series mostly up to 62 µM", "procedure,_shortened": "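Fluorescence from cleaved LiveBLAzer B/G FRET substrate (2 h, room temperature) reports PPARd-driven beta-lactamase in HEK293H UAS-bla cells. Cells had been treated 17 h at 37 C with compound plus 300 nM final L165041.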", "values": [
      {"smiles": "Cc1ccc(S(=O)(=O)O)c(C)c1", "outcome": "inactive"},
      {"smiles": "CCCCNc1ccc(C(=O)OCCN(C)C)cc1", "outcome": "inactive"},
      {"smiles": "COc1ccc2c(c1)C(=O)N(CCc1ccc(S(=O)(=O)NC(=O)NC3CCCCC3)cc1)C(=O)C2(C)C", "outcome": "inactive"},
      {"smiles": "CCN(C)C(=O)Oc1cccc([C@H](C)N(C)C)c1", "outcome": "inactive"},
      {"smiles": "CC(C)CCCCOC(=O)c1ccccc1C(=O)OCCCCC(C)C", "outcome": "inactive"},
      {"smiles": "C=C(C)C(=O)OCC(C)(C)COC(=O)C(=C)C", "outcome": "inactive"},
      {"smiles": "CC(C)(C)c1nnc(NS(=O)(=O)c2ccc(N)cc2)s1", "outcome": "inactive"},
      {"smiles": "COc1cc2c(cc1OC)[C@@H]1CC(=O)[C@@H](CC(C)C)CN1CC2", "outcome": "inactive"},
      {"smiles": "O=C(c1ccc(O)cc1)c1ccc(O)c(O)c1O", "outcome": "inactive"},
      {"smiles": "CCCCNC1CC(C)(C)NC(C)(C)C1", "outcome": "inactive"},
      {"smiles": "CC(CC=O)CCCC(C)(C)O", "note": "(stereo unspecified)", "outcome": "inactive"},
      {"smiles": "O=C(O)CCSSCCC(=O)O", "outcome": "inactive"},
      {"smiles": "CCCCCOC(=O)CCC", "outcome": "inactive"},
      {"smiles": "COP(=O)(OC)OC(c1ccc(Cl)cc1)P(=O)(OC)OC", "note": "(stereo unspecified)", "outcome": "inactive"},
      {"smiles": "CCCCCCOc1ccccc1C(N)=O", "outcome": "inactive"},
      {"smiles": "C=C(C)C(=O)OCCN(CC)CC", "outcome": "inactive"},
      {"smiles": "CCCOC(OCCC)OCCC", "outcome": "inactive"},
      {"smiles": "CCc1ccc(C=O)cc1", "outcome": "inactive"},
      {"smiles": "C[Si](C)=O", "ratio activity, negative = inhibition": "22.7% [at 6.26 µM] (inactive)"},
      {"smiles": "COCCOC(=O)C1=C(C)NC(C)=C(C(=O)OC(C)C)C1c1cccc([N+](=O)[O-])c1", "note": "(stereo unspecified)", "outcome": "inactive"},
      {"smiles": "O=C(O)Cc1ccc(Cl)cc1Cl", "outcome": "inactive"},
      {"smiles": "CC(CN)CC(C)(C)CCN", "note": "(stereo unspecified)", "outcome": "inactive"},
      {"smiles": "NNc1nnc(NN)c2ccccc12", "outcome": "inactive"}
    ]},
    {"biological_target": "Bile acid receptor (Homo sapiens) (UniProt Q96RI1)", "sequence (Q96RI1 whole entry, looked up)": "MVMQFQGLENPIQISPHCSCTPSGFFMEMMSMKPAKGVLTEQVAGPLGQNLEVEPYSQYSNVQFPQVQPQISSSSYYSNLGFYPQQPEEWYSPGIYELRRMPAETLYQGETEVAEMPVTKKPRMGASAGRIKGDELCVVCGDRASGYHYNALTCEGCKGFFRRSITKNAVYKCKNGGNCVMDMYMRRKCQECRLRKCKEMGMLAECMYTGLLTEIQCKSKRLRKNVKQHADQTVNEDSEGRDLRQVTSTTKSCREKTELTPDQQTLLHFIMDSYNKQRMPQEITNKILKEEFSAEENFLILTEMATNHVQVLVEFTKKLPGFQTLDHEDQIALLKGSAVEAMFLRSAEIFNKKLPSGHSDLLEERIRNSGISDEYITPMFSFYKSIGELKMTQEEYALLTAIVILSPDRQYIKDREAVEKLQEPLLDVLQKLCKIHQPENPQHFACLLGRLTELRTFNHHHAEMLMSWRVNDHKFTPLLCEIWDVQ", "test": "qHTS assay to identify small molecule antagonists of the farnesoid-X-receptor (FXR) signaling pathway (AID 743217; active means well fitted inhibition curve with a large enough effect in the signal ratio in the repeat runs, not every such curve was filed as active; the % refers to the signal ratio; further: potency means the concentration at half of the fitted maximal effect)", "settings": "HEK293T FXR-UAS-bla, beta-lactamase ratio, CDCA-stimulated, 16 h; series mostly up to 62.6 µM", "procedure,_shortened": "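FRET fluorescence after 2 h room-temperature LiveBLAzer loading gives the readout. Prior step: FXR-bla HEK 293T cells, seeded and incubated 5 h, received test compounds plus 50 uM final CDCA for 16 h at 37 °C.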", "values": [
      {"smiles": "CC(C)OC(=O)CCCCC(=O)OC(C)C", "Potency": "24.6 µM (active)"},
      {"smiles": "CCN(C)C(=O)Oc1cccc([C@H](C)N(C)C)c1", "Potency": "inactive"},
      {"smiles": "O=C(c1ccc(O)cc1)c1ccc(O)c(O)c1O", "Potency": "inactive"},
      {"smiles": "CCCCCCOC(=O)CC", "Potency": "inactive"},
      {"smiles": "O=C(O)CCSSCCC(=O)O", "Potency": "inactive"},
      {"smiles": "CCCC/C=C\\CCCCCCCCCC=O", "Potency": "inactive"},
      {"smiles": "C=C(C)C(=O)OCc1ccccc1", "Potency": "inactive"},
      {"smiles": "NS(=O)(=O)c1ccc(NC(=O)CCC(=O)O)cc1", "Potency": "inactive"},
      {"smiles": "CCCOC(OCCC)OCCC", "Potency": "inactive"},
      {"smiles": "C[Si](C)=O", "activity change, negative = inhibition": "6.53% [at 5.95 µM] (inactive)"},
      {"smiles": "CC(CN)CC(C)(C)CCN", "note": "(stereo unspecified)", "Potency": "inactive"},
      {"smiles": "NNc1nnc(NN)c2ccccc12", "Potency": "inactive"},
      {"smiles": "Cc1ccccc1N=O", "Potency": "inactive"}
    ]}
  ]
}
